Drawing on PubChem BioAssay, this text covers composite z-score, z-score and composite Z-score for 8 compounds.

Active and inactive are the calls of the source.

For experiment [1], the system named is Human papillomavirus type 1a protein E7 (residues 44-93). Nature of the experiment: HPV1a E7 fragment binders on microarrays, primary screen, biochemical, small-molecule microarray, residues 44-93, 635 nm fluorescence (AID 1108).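 Further: E7 fragment applied at 1 µg/mL in TBST for 1 h at 4 C; score combines spot fluorescence with its signal to noise ratio.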 As to conditions: small-molecule microarray binding, fluorescence 635 nm; higher = more signal.
The nature of experiment [2]: modulators of HCV replicon luciferase signal, primary screen, HCV replication inhibitor project, Huh7 cells, luciferase reporter (AID 1109).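 Further: huh7 hepatoma cells harbouring a luciferase neomycin HCV replicon reporter; luciferase luminescence as measure of HCV replicon replication; test concentration not given here.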 To be noted: 48 h, higher = more signal. Background: A replicon is a self-replicating genome or part of one, used to study replication in cells.
For experiment [3], the target named is Left-right determination factor 2 (Homo sapiens) (UniProt O00292). Nature of the experiment: LEFTY2 binders on small-molecule microarrays, primary screen, biochemical, small-molecule microarray, 635 nm fluorescence scan (AID 1110). As to conditions: LEFTY2 binding, higher = more signal.
Chain of Left-right determination factor 2 (Homo sapiens) (O00292 whole entry, looked up): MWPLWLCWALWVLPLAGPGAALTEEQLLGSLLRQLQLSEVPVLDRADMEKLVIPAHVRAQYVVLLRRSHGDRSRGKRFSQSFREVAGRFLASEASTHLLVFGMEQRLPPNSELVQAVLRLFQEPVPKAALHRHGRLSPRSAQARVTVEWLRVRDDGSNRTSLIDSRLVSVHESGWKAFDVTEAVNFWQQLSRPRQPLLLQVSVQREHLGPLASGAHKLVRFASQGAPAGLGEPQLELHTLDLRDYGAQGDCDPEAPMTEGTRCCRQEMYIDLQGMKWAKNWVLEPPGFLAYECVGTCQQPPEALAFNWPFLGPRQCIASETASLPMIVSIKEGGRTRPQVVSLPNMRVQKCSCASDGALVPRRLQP
In experiment [4] the target is Calmodulin-1 (Homo sapiens) (UniProt P0DP23). The experiment in a line: CALM1 binders on microarrays, EGTA buffer, profiling panel, biochemical, small-molecule microarray, Cy5-labelled CALM1 (AID 1111).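 Further: labelled calmodulin applied in Tris saline Tween buffer holding calcium plus EGTA and DTT.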 To be noted: Cy5-CALM1 binding fluorescence, higher = more signal.
Experiment [5] shares this target. The experiment in a line: calcium-bound CALM1 binders on microarrays, profiling panel, artefact control for SMM control-protein annotation, biochemical, small-molecule microarray, Cy5-labelled CALM1, plus calcium (AID 1112).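 Further: score merges spot fluorescence with signal to noise from triplicate slides.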 As to conditions: Cy5-CALM1 binding fluorescence, higher = more signal.
Experiment [6] can be described thus: small-molecule microarray binders of probe aWnt5a, primary screen, biochemical, biotinylated probe, 635/667 nm fluorescence (AID 1113).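 Further: score merges 667 nm fluorescence intensity with signal-to-noise per printed feature.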 As to conditions: higher = more signal.
Experiment [7] can be described thus: small-molecule microarray binders of probe aShh, primary screen, biochemical, biotinylated probe, 635/667 nm fluorescence (AID 1114).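 Further: probe is biotin-labelled aShh protein from a stem cell growth factor screen; measures binding of labelled protein to compounds printed on the slide; score merges feature fluorescence at 667 nm with signal-to-noise.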 As to conditions: higher = more signal.
A short description of experiment [8]: small-molecule microarray binders of probe aNog, primary screen, biochemical, biotinylated probe, 635/667 nm fluorescence (AID 1115).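 Further: probe is biotinylated aNog protein used at 0.15 µg/mL for 1 h at 4 C; z-score combines 667 nm fluorescence of each spot with its signal to noise.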 To be noted: higher = more signal.
Experiment [9] has as its target Torsin-1A-interacting protein 1 (Homo sapiens) (UniProt Q5JTV8). The experiment in a line: LAP1 binders from COS7 cell lysate, primary screen, small-molecule microarray, 635/667 nm fluorescence (AID 1116). As to conditions: COS7-hLAP1 lysate binding, 635 nm fluorescence, higher = more signal.
The target in experiment [10] is Alpha-bungarotoxin (Bungarus multicinctus) (UniProt P60615). Nature of the experiment: alpha-bungarotoxin binders on microarray, profiling panel, artefact control for SMM control protein annotation, biochemical, small-molecule microarray, Alexa647 label, 635/667 nm fluorescence (AID 1117). To be noted: alpha-BTX-A647 binding fluorescence, higher = more signal.
Chain of Alpha-bungarotoxin (Bungarus multicinctus) (P60615 whole entry, looked up): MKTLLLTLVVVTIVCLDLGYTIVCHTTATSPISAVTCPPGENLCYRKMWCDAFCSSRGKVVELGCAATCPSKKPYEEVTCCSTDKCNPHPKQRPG
A further experiment concerns the target Albumin (Bos taurus) (UniProt P02769). The experiment in a line: bovine serum albumin binders on microarray, profiling panel, artefact control for SMM control protein annotation, biochemical, small-molecule microarray, Alexa647 label, 635/667 nm fluorescence (AID 1118).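 Further: score merges 667 nm emission intensity and signal-to-noise per printed compound spot.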 As to conditions: BSA-A647 binding, fluorescence 635 nm, higher = more signal.
Experiment [11] can be described thus: small-molecule microarray binders of probe aXIP, primary screen, biochemical, NeuroSMM set, 635/667 nm fluorescence (AID 1119).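 Further: probe is the protein aXip251-270 applied at 1 µg/mL to compound-printed slides; binding of probe to printed compounds measured as 667 nm fluorescence plus signal to noise.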 As to conditions: higher = more signal, called active from +8 up or from −8 down.
Experiment [12] can be described thus: small-molecule binders of probe aNOTCH3, primary screen, biochemical, small-molecule microarray, 635/667 nm fluorescence (AID 1120).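 Further: probe is a biotin-tagged antibody raised against NOTCH3 rather than NOTCH3 protein; score merges spot fluorescence near 667 nm with spot signal to noise.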 To be noted: higher = more signal.
The nature of experiment [13]: small-molecule binders of probe aNOTCH2, primary screen, biochemical, small-molecule microarray, 635/667 nm fluorescence (AID 1121).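 Further: score merges feature fluorescence read at 667 nm with its signal to noise.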 To be noted: higher = more signal.
Experiment [14] addresses Carbonic anhydrase 2 (Homo sapiens) (UniProt P00918). The experiment in a line: CAII small-molecule binders, profiling panel, biochemical, small-molecule microarray, Alexa647-labelled CAII (AID 1122). As to conditions: CAII-A647 binding fluorescence, higher = more signal.
A short description of experiment [15]: COS7 lysate on small-molecule microarray, probe aHis, 635 nm (AID 1123).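 Further: z-score combines 667nm fluorescence intensity with signal-to-noise per printed compound spot.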 As to conditions: COS7 cell lysate, fluorescence, higher = more signal.
The nature of experiment [16]: compound binding in COS7 lysate, probe aLAP1, primary screen, cell lysate, small-molecule microarray (AID 1124).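 Further: lysate comes from COS7 cells expressing LAP1 and is applied at 0.3 µg/mL; score merges spot fluorescence near 667 nm with signal-to-noise over triplicate slides.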 As to conditions: probe aLAP1, fluorescence, higher = more signal.
A further experiment deals with Sam68 (KHDRBS1). The experiment in a line: Sam68 small-molecule binders, primary screen, biochemical, small-molecule microarray, 635 nm fluorescence (AID 1125).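 Further: score merges 667 nm channel intensity with signal to noise over triplicate slides.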 To be noted: small-molecule microarray binding, higher = more signal.
The test system of experiment [17] is Chordin-like protein 2 (CHRDL2). Nature of the experiment: CHRDL2 small-molecule binders, primary screen, biochemical, small-molecule microarray, 635 nm fluorescence (AID 1126).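 Further: printed compound slides probed with Chrdl2 protein at 4 µg/mL for 1 h at 4 C; score merges 667 nm emission intensity with signal to noise over three replicate slides.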 To be noted: small-molecule microarray binding, fluorescence 635 nm; higher = more signal.
Experiment [18] addresses Concanavalin-A (Canavalia ensiformis) (UniProt P02866). The experiment in a line: ConA small-molecule binders, primary screen, artefact control for SMM control protein annotation, biochemical, small-molecule microarray, Alexa647 label, 635 nm (AID 1127).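 Further: z combines 667 nm emission intensity with signal-to-noise across three replicate slides.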 As to conditions: ConA-A647 binding fluorescence, higher = more signal.

Chain of Torsin-1A-interacting protein 1 (Homo sapiens) (Q5JTV8 whole entry, looked up): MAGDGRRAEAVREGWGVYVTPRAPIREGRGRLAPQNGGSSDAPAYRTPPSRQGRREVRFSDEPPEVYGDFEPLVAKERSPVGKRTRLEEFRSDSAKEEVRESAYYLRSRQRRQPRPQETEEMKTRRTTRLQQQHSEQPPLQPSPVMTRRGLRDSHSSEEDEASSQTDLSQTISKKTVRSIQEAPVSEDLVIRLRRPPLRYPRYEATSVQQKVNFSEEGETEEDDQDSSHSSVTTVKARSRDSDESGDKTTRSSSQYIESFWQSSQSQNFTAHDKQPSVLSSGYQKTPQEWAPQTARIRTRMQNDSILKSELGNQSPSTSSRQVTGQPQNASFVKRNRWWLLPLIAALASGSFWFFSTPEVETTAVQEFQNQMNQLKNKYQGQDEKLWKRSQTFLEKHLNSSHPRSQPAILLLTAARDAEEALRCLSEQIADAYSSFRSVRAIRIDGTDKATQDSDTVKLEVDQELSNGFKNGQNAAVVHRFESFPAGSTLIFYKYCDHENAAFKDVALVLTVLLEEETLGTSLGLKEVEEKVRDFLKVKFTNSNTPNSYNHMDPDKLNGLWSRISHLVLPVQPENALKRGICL
Chain of Albumin (Bos taurus) (P02769 whole entry, looked up): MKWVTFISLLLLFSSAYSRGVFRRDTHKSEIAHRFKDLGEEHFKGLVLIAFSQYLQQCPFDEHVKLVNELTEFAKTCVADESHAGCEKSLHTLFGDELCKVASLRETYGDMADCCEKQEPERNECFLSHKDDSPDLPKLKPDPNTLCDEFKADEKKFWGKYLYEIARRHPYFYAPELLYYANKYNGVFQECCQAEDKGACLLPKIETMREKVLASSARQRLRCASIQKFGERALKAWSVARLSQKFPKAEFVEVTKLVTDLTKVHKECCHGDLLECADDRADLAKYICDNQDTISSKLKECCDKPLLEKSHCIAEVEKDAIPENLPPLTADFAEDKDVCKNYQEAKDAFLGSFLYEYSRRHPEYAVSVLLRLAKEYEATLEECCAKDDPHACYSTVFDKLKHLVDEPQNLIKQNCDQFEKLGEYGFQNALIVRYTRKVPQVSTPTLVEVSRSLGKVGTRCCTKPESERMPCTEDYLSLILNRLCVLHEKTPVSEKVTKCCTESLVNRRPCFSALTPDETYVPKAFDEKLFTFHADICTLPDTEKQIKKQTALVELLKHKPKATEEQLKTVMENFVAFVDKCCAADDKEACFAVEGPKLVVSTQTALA
Chain of Concanavalin-A (Canavalia ensiformis) (P02866 whole entry, looked up): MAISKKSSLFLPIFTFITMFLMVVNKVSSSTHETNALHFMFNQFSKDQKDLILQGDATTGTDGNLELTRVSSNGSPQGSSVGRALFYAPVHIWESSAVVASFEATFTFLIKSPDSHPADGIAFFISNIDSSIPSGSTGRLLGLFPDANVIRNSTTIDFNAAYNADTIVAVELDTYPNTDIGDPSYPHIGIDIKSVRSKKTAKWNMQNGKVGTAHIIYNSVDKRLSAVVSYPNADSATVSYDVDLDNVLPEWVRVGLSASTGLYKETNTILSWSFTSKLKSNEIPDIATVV

With `COCCOC(=O)N1C(=O)[C@@]2(c3cc(C#Cc4ccc(OC)cc4)ccc31)[C@H](C(=O)N1CCc3cc(OC)c(OC)cc3C1)[C@H]1C(=O)O[C@H](c3ccccc3)[C@H](c3ccccc3)N1[C@@H]2c1ccc(O)cc1`, the composite z-score in experiment [1] is 1.13; in experiment [3] it was 0.582; in experiment [4], 0.111; in [5], -0.575; in [6], 0.0088; in experiment [7], 0.191. The composite z-score in experiment [8] was -0.407; in [9], 0.575; in [10], 1.78; with Albumin (Bos taurus), -0.237; in [12] it was 0.436; in [13], 0.357. For the same compound, the composite z-score was determined as 0.282 in experiment [14]; 0.853 in experiment [15]; 0.844 in experiment [16]; 1.28 with Sam68 (KHDRBS1); 0.805 in [17]; 1.16 in experiment [18]. This compound registered a z-score in experiment [2] of -0.246. Further, the composite Z-score in experiment [11] is -0.0164 (inactive).

Take `COC(=O)[C@@]1(Cc2ccc(F)cc2)[C@@H]2[C@@H](CC(=O)[C@H]2CC(=O)C(=O)N2CCCC2)CN1C(=O)c1ccccc1`: the composite z-score in experiment [1] was 1.43; in [3], -0.412; in experiment [4], 2.17; in [5], 1.01; in experiment [6], 0.135; in experiment [7] it was 0.338. In addition, the composite z-score in experiment [8] was determined as 2.34; in [9] it was 0.739; in experiment [10], 1.03; in the experiment with Albumin (Bos taurus), 1.08; in [12], 0.506; in experiment [13] it was 0.239. Moreover, the composite z-score was 0.603 in [14]; 3.17 in experiment [15]; 0.552 in experiment [16]; 1.3 with Sam68 (KHDRBS1); -0.232 in [17]; 1.16 in [18]. In [2], this compound displayed a z-score of -2.01. For the same compound, the composite Z-score in [11] is 0.304 (inactive).

In the case of `CC(C)C[C@@H]1NC(=O)[C@@H]2C[C@H](C(=O)NCc3ccc(F)cc3)[C@H](c3ccc(O)cc3)N2C1=O`, the composite z-score is 1.11 in experiment [1]; 0.1 in experiment [3]; 1.35 in experiment [4]; -0.166 in [5]; -0.147 in experiment [6]; 0.191 in experiment [7]. Besides, the composite z-score in [8] is -0.319; in [9], 1.03; in [10], 0.896; in the experiment with Albumin (Bos taurus) it was -0.674; in experiment [12], -0.222; in [13], -0.126. The composite z-score amounted to 0.47 in experiment [14]; 2.61 in experiment [15]; 0.38 in experiment [16]; 0.425 in the experiment on Sam68 (KHDRBS1); 0.448 in [17]; 1.18 in [18]. In experiment [2], this compound came in with a z-score of -0.738. For the same compound, the composite Z-score in experiment [11] is 0.63 (inactive).

In the case of `CCCc1cc2c(n1Cc1ccc(OC)cc1)C(C)C1CN(C(=O)c3ccccc3)C(C)(C(=O)OC)C21` (stereo not given), the composite z-score in experiment [1] was 0.247; in experiment [3], -0.307; in [4], 2.6; in experiment [5], 1.42; in [6], 0.157; in experiment [7] it was 0.686. Moreover, the composite z-score in experiment [8] stood at 1.26; in [9] it was 2.19; in [10] it was 2.52; with Albumin (Bos taurus) it was 1.08; in experiment [12] it was 0.223; in experiment [13], 0.16. The composite z-score was 0.571 in experiment [14]; 3.13 in experiment [15]; 0.746 in [16]; 1.25 in the experiment with Sam68 (KHDRBS1); -1.63 in experiment [17]; 1.18 in [18]. The same compound displayed a z-score in experiment [2] of -2.16. Also, the composite Z-score in experiment [11] was -0.41 (inactive).

Regarding `COc1ccc(C#Cc2ccc3c(c2)[C@]2(C(=O)N3)[C@H](C(N)=O)[C@H]3C(=O)O[C@H](c4ccccc4)[C@H](c4ccccc4)N3[C@@H]2c2ccc(O)cc2)cc1`, the composite z-score in [1] was 1.48; in experiment [3] it was 0.422; in experiment [4] it was 0.539; in experiment [5] it was 0.686; in experiment [6], -0.12; in experiment [7] it was -0.0904. Further, the composite z-score in [8] was -0.215; in experiment [9], 1.09; in experiment [10] it was 1.05; in the experiment with Albumin (Bos taurus) it was 0.49; in experiment [12], -0.0947; in [13], -0.148. Further, the composite z-score in experiment [14] is 0.414; in experiment [15], 2.27; in [16], 0.211; with Sam68 (KHDRBS1), 0.902; in [17], -0.0806; in experiment [18] it was 0.985. Also, in [2], the z-score was -2.51. Besides, in experiment [11], the composite Z-score was 0.312 (inactive).

Turning to `[N-]=[N+]=Nc1ccccc1C[C@]1(C(=O)NCCN2CCOCC2)N=C(c2ccc(OCCCO)cc2)O[C@H]1c1ccccc1N=[N+]=[N-]`, the composite z-score in experiment [1] was 1.12; in experiment [3], 0.863; in experiment [4], 1.1; in experiment [5], -0.198; in experiment [6], 0.136; in [7], -0.138. For the same compound, the composite z-score in [8] turned out to be 1.85; in [9] it was 1.51; in experiment [10] it was 1.12; in the experiment with Albumin (Bos taurus), 0.892; in [12], 0.505; in experiment [13], 0.141. For the same compound, the composite z-score turned out to be 0.584 in experiment [14]; 2.84 in [15]; 0.505 in experiment [16]; 1.29 in the experiment on Sam68 (KHDRBS1); 0.415 in experiment [17]; 1.15 in [18]. Moreover, the z-score in [2] is -2.49. Also, the composite Z-score in [11] was 0.241 (inactive).

Regarding `CCCC=C(CCC)[C@@H](NS(=O)(=O)CC)c1ccccc1`, the composite z-score in experiment [1] is 1.37; in experiment [3] it was -0.0866; in [4], 1.37; in experiment [5] it was 0.855; in experiment [6], 0.0516; in [7], 0.949. The composite z-score in [8] is 1.26; in experiment [9], 0.806; in experiment [10], 0.157; with Albumin (Bos taurus), 0.929; in experiment [12], 0.096; in [13], -0.0194. For the same compound, the composite z-score was 0.532 in [14]; 1.68 in experiment [15]; 0.177 in [16]; 1.29 in the experiment with Sam68 (KHDRBS1); -0.462 in experiment [17]; 1.04 in [18]. For the same compound, in experiment [2], the z-score is -2.68. Also, the composite Z-score in [11] was -0.112 (inactive).

For the compound `CN1C(=O)C2C=CC(C(O)C3CCCCC3)N(N(c3ccccc3)c3ccccc3)C2C1=O` (stereo not given), the composite z-score was -1.93 in experiment [1]; -0.939 in [3]; 0.142 in experiment [4]; 0.405 in [5]; 0.204 in [6]; 0.117 in [7]. Moreover, the composite z-score in experiment [8] was 0.0294; in experiment [9], 0.0416; in [10], -0.232; with Albumin (Bos taurus) it was -0.0103; in [12], 0.367; in experiment [13], 0.232. Besides, the composite z-score in experiment [14] is 0.72; in experiment [15], 2.56; in [16], 1.21; with Sam68 (KHDRBS1), -0.864; in experiment [17], -1.04; in experiment [18], -1.27. Also, the z-score in [2] is -0.15. The composite Z-score in experiment [11] was 0.54 (inactive).
